Laboratory results as given in PubChem BioAssay (NCI).
The panel holds about 79,000 compounds, 15% with a hit somewhere; the sample as a whole holds those more often. A number with no mark means an inactive call. Active and inactive are the calls of the source. Cut-off read from the data, not from the text of the source: active = growth inhibition above about 70%; inactive = the rest.

Legend:
[1] = NCI Yeast Anticancer Drug Screen. Data for the rad50 strain (AID 155);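 note: 0% = growth of vehicle-only cultures of the same strain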; conditions: S. cerevisiae rad50 strain growth inhibition; at 50.0 µM; hits give high values
Procedure, shortened: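 Relative growth inhibition (compound vs vehicle) was measured in yeast with a defined repair-gene alteration.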

[2] = NCI Yeast Anticancer Drug Screen. Data for the mec2-1 strain (AID 157); conditions: S. cerevisiae mec2-1 strain, at 50.0 µM, hits give high values
Procedure, shortened: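 Vehicle-treated cultures served as reference for growth inhibition of compound-exposed mec2-1 yeast.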

[3] = NCI Yeast Anticancer Drug Screen. Data for the sgs1 mgt1 strain (AID 161);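 note: 0% = growth of cultures given vehicle only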; conditions: S. cerevisiae sgs1 mgt1 strain, at 50.0 µM, hits give high values
Procedure, shortened: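 Read-out: growth inhibition vs vehicle controls. Cells: mutant yeast strain deficient in DNA damage repair.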

[4] = NCI Yeast Anticancer Drug Screen. Data for the cln2 rad14 strain (AID 165);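 note: 0% = growth equal to vehicle treated cultures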; conditions: S. cerevisiae cln2 rad14 strain, at 50.0 µM, hits give high values
Procedure, shortened: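 Each compound was tested on cln2 rad14 yeast. Inhibition of growth was calculated against vehicle-exposed controls.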

[5] = NCI Yeast Anticancer Drug Screen. Data for the bub3 strain (AID 167); conditions: S. cerevisiae bub3 mutant strain, at 50.0 µM, hits give high values
Procedure, shortened: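 Screening used yeast with an engineered genetic alteration affecting cell cycle control. Compound-exposed cultures were compared with vehicle cultures, and reduced growth was taken as inhibition.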

[6] = NCI Yeast Anticancer Drug Screen. Data for the mlh1 rad18 strain (AID 175); conditions: S. cerevisiae mlh1 rad18 strain growth inhibition; at 50.0 µM; hits give high values
Procedure, shortened: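 Vehicle-treated cultures served as the reference for growth inhibition in a yeast strain carrying DNA damage repair alterations exposed to each compound.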

Compound	growth inhibition [1]	growth inhibition [2]	growth inhibition [3]	growth inhibition [4]	growth inhibition [5]	growth inhibition [6]
CCC(C(=O)O)c1ccc(-c2ccccc2)cc1 (stereo unspecified)	24.6%	24.1%	19.1%	23.1%	24.4%	9.5%
CCOC(=O)NC(NC(=O)OCC)c1ccc(OC)cc1	-7.7%	-1.95%	1.75%	42.7%	-6.55%	-10.1%
C=Nc1ccc([N+](=O)[O-])c(N=C)c1	-2.85%	-0.25%	-9.7%	-18%	2.7%	5.15%
CCC(=O)CCc1ccc2ccccc2c1	22.2%	15.7%	10.9%	-16.9%	23.5%	24.2%
O=C(NC1CC1)c1ccccc1	5.8%	1.6%	4.7%	-5.9%	1.85%	-15.7%
COc1ccc(OC)c(NC(C)=O)c1	-30.4%	-12.2%	-16.3%	-3.05%	-24.4%	-8.55%
COC(C[P+](Cc1ccccc1)(c1ccccc1)c1ccccc1)OC	66.9%	-2.7%	39%	2.4%	4.1%	4.35%
C=CNc1cccc2ccccc12	13.8%	11.6%	14.2%	5.85%	25.1%	14.7%
CCOC(=O)c1ccc(Nc2nc3cc(C(F)(F)F)ccc3nc2C(=O)OCC)cc1	-31.2%	-10.9%	-31.9%	-19.4%	-11.7%	-19.6%
CC1CCc2c(ccc3ccccc23)C1 (stereo unspecified)	-0.25%	-16.4%	-3.55%	-4.55%	-16.8%	-2.05%
O=C1C2C3CCC(O3)C2C(=O)N1c1ccccn1 (stereo unspecified)	-26.3%	-11.6%	-4.85%	-25.1%	2.25%	0.2%
COc1ccc(NC(C)=O)cc1[N+](=O)[O-]	-4.6%	-7.7%	-1.7%	-13.3%	-18.3%	6.15%
COC(=O)C(C(=O)C(=O)Nc1cccc([N+](=O)[O-])c1)c1nc2ccc([N+](=O)[O-])cc2[nH]c1=O (stereo unspecified)	37.6%	17.6%	-10.2%	-37.8%	9.2%	46.5%
Cc1nnnn1[C@H]1C(C#N)CC2[C@@H]3CCC4=Cc5nnnn5CC[C@]4(C)C3CC[C@@]21C (stereo partly specified)	23.3%	27.4%	23%	16.6%	13.2%	25.2%
O=C1Nc2ccccc2CS1	0.55%	-4.9%	-2.1%	-5.85%	6.95%	-1.05%
Oc1ccc(Br)cc1C(=S)N1CCOCC1	9.3%	18.4%	4.45%	3.6%	-10.1%	37.2%
CC(=O)C1CCC2C3CC=C4CC(O)CCC4(C)C3CCC12C (stereo unspecified)	26.4%	18.4%	23.8%	45.3%	37%	46.6%
CCCCCCCC(=O)Oc1cccc(C)c1	-0.9%	-3.3%	-8.6%	-10.3%	-7.35%	2.2%
Cc1ccc(C2=Nc3ccccc3SC(c3cccc([N+](=O)[O-])c3)C2)cc1 (stereo unspecified)	11.2%	-12.6%	11.8%	-9.25%	-6.2%	-1.8%
CCOC(=O)NC(=Cc1ccccn1)c1ccc(Cl)cc1 (mixture of isomers)	7.7%	-3.1%	-8.35%	-0.7%	4.25%	28.6%
N#CC1C(=O)NC(=O)C(C#N)C12CCCC2 (stereo unspecified)	-3.65%	-9.2%	5.25%	-22.2%	10.9%	10.7%

Compound	growth inhibition [1]	growth inhibition [2]	growth inhibition [3]	growth inhibition [4]	growth inhibition [5]	growth inhibition [6]
CCCOc1ccc(C(N)=S)c2ccccc12	-0.25%	1.1%	8.45%	-28.2%	20.2%	12.3%
CCCCCCCCCCCOc1ccc(Cl)cc1Cl	10.4%	16.5%	8.75%	-4.05%	30.2%	12.2%
CCC(OC(C)=O)c1ccccc1 (stereo unspecified)	12.8%	17.2%	11.5%	6.45%	27.4%	1.5%
O=C1c2cc([N+](=O)[O-])sc2C(=O)c2ccsc21	88.6% (active)	89.3% (active)	91.2% (active)	90.2% (active)	91.1% (active)	90.7% (active)
C/C(=N\OC(=O)c1c(-c2c(Cl)cccc2Cl)noc1C)c1ccccc1O	1.5%	-23.4%	-1.6%	12.2%	-21.9%	-4.75%
O=C(C[n+]1ccccc1Br)c1ccc(I)cc1	-32.9%	2%	10.3%	-6.95%	17.1%	29.9%
C=CCOC(=O)c1c(Cl)c(Cl)c(Cl)c(Cl)c1C(=O)O	18.4%	7.85%	29.1%	25.9%	14.1%	23.9%
CN1CCN(Cc2cc(C(C)(C)C)cc(-c3ccccc3)c2O)CC1	39.4%	-25.1%	6.9%	6.45%	8%	25.6%
COCCCC(NC(=O)C(CC(C)C)NC(=O)OCc1ccc(OC)cc1)C(N)=O (stereo unspecified)	-12.9%	-21.4%	-22.9%	4.2%	-12.1%	4.2%
c1csc(-c2cc(-c3cccs3)c(-c3ccsc3)s2)c1	-46.8%	-43.4%	-32.2%	-26.2%	-19.5%	-46%
COc1ccc(C(=O)Oc2ccccc2C)cc1	5.9%	-26.4%	-6.1%	-11%	-6.8%	-1.95%
Nc1nc(-c2ccc3c(ccc4ccccc43)c2)cs1	7.6%	15.5%	18.2%	-46.3%	47.7%	28.2%
C/C(CC(=O)Nc1ccccc1C)=N/NS(=O)(=O)c1ccc(C)cc1	-2.2%	-5.2%	10.2%	19.3%	-18.4%	-6.9%
CC12CCC(C/C1=N\NC(N)=O)C2(C)C (stereo unspecified)	4.2%	-16.6%	-18.2%	2.55%	-19.9%	-1.45%
COc1ccc(-c2onc(-c3ccc([N+](=O)[O-])cc3)c2C2=NCCCN2)cc1	0.45%	-6.65%	-10.3%	12.7%	-1.95%	-20.3%
COCCC(N)C(=O)O (stereo unspecified)	6%	-13.3%	-15%	-22.8%	-11.6%	2.65%
CCOC(=O)C1CN(CCc2ccccc2)CCC1=O (stereo unspecified)	30.9%	-8.65%	32.1%	16.5%	42.8%	31.8%
O=C(CN1C(=O)c2ccccc2C1=O)NCC(=O)N(C(=O)NC1CCCCC1)C1CCCCC1	23.1%	2.3%	27.9%	11.8%	-3.35%	5%
OC1c2ccccc2-c2c(Cl)cc(Cl)cc21 (stereo unspecified)	0.25%	6.1%	11.2%	-45.9%	3.95%	1.95%
CC(=O)OC12C(C)=C(C)C(=O)N1c1ccccc1N2C(C)=O (stereo unspecified)	-20.8%	2.55%	6.7%	15.9%	6.15%	11.1%
